PubChem BioAssay AID1159580 (chemical genetic matrix, 2015)
Several values for one entry are separate records, joined by “and”; a condition that tells them apart may be missing. Equal entries are not always repeated. In all, about 5,500 compounds went through this assay and about 2,000 (36%) were called active. Not shown: some 18% with an inconclusive outcome. No stated cut-off is given here; in the data, active means normalized growth mostly below about 0.91 (no sharp cut-off); inconclusive means no clear call, values can overlap the other calls; inactive means mostly above about 0.92. Some of the results follow.

Assay: chemical genetic growth profiling, strain panel (AID 1159580);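 further: tested at 20 µM; growth read once vehicle control cultures reached saturation at 30 °C; 1 = growth at the plate median or of vehicle wells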
Details: S. cerevisiae deletion strains, growth OD

Measured: normalized growth

CC1(C)C2CC(=O)[C@]3(C)C(CC[C@@]4(C)[C@H](c5ccoc5)OC(=O)[C@H]5O[C@]543)[C@@]2(C)C(=O)C[C@H]1O (stereo not given in full)
inactive: locus YAL013W, strain DEP1, stronger effect = lower value 1.03 | locus YAL021C, strain ccr4, stronger effect = lower value 1.01 | locus YAL026C, strain drs2, stronger effect = lower value 1 | locus YAL030W, strain snc1, stronger effect = lower value 1.01 | locus YBL061C, strain skt5, stronger effect = lower value 1 | locus YBR009C, strain hhf1, stronger effect = lower value 0.992 | locus YBR021W, strain FUR4, stronger effect = lower value 0.995 | locus YBR023C, strain chs3, stronger effect = lower value 1.02 | locus YBR171W, strain sec66, stronger effect = lower value 1.01 | locus YBR229C, strain ROT2, stronger effect = lower value 1 | locus YBR231C, strain swc5, stronger effect = lower value 1 | locus YBR279W, strain paf1, stronger effect = lower value 1.01 | locus YCL011C, strain gbp2, stronger effect = lower value 1.02 | locus YCL016C, strain dcc1, stronger effect = lower value 1.01 | locus YCL029C, strain bik1, stronger effect = lower value 1.01 | locus YCL061C, strain MRC1, stronger effect = lower value 1 | locus YCL069W, strain vba3, stronger effect = lower value 1.01 | locus YCR088W, strain abp1, stronger effect = lower value 1.01 | locus YDL005C, strain med2, stronger effect = lower value 1 | locus YDL035C, strain GPR1, stronger effect = lower value 0.975 | locus YDL040C, strain nat1, stronger effect = lower value 1 | locus YDL074C, strain BRE1, stronger effect = lower value 1.03 | locus YDL101C, strain DUN1, stronger effect = lower value 1.03 | locus YDL185W, strain tfp1, stronger effect = lower value 1.02 | locus YDL192W, strain arf1, stronger effect = lower value 1.01 | locus YDR001C, strain nth1, stronger effect = lower value 1 | locus YDR069C, strain doa4, stronger effect = lower value 0.995 | locus YDR101C, strain arx1, stronger effect = lower value 1 | locus YDR137W, strain rgp1, stronger effect = lower value 1.06 | locus YDR150W, strain NUM1, stronger effect = lower value 1 | locus YDR159W, strain sac3, stronger effect = lower value 1.01 | locus YDR162C, strain NBP2, stronger effect = lower value 0.983 | locus YDR195W, strain ref2 0.977 | locus YDR297W, strain sur2, stronger effect = lower value 1.01 | locus YDR318W, strain mcm21, stronger effect = lower value 1.01 | locus YDR334W, strain swr1, stronger effect = lower value 1.01 | locus YDR335W, strain msn5, stronger effect = lower value 0.999 | locus YDR388W, stronger effect = lower value 1.01 | locus YDR392W, strain spt3, stronger effect = lower value 1.01 | locus YDR502C, strain sam2, stronger effect = lower value 1.02 | locus YEL003W, strain gim4, stronger effect = lower value 1.01 | locus YEL037C, strain rad23, stronger effect = lower value 1 | locus YEL061C, strain CIN8 (second series), stronger effect = lower value 0.996 | locus YEL061C, strain CIN8, stronger effect = lower value 1 | locus YER015W, strain faa2, stronger effect = lower value 0.995 | locus YER016W, strain bim1, stronger effect = lower value 1.01 | locus YER110C, stronger effect = lower value 1.02 | locus YER111C, strain swi4, stronger effect = lower value 1.01 | locus YER155C, strain BEM2 (second series), stronger effect = lower value 1.02 | locus YER155C, strain BEM2, stronger effect = lower value 1 | locus YER167W, strain BCK2, stronger effect = lower value 0.993 | locus YFR010W, strain ubp6, stronger effect = lower value 0.997 | locus YGL078C, strain dbp3, stronger effect = lower value 1.01 | locus YGL086W, strain mad1, stronger effect = lower value 1.01 | locus YGL167C, strain pmr1, stronger effect = lower value 1.01 | locus YGL173C, strain kem1, stronger effect = lower value 1.02 | locus YGL227W, strain vid30, stronger effect = lower value 1.01 | locus YGL240W, strain doc1, stronger effect = lower value 1.03 | locus YGL248W, strain PDE1, stronger effect = lower value 1.03 | locus YGL253W, strain hxk2, stronger effect = lower value 1 | locus YGR078C, strain PAC10, stronger effect = lower value 1.03 | locus YGR135W, strain pre9, stronger effect = lower value 1.01 | locus YGR252W, strain gcn5, stronger effect = lower value 0.993 | locus YHR013C, strain ard1, stronger effect = lower value 1.01 | locus YHR027C, strain rpn1, stronger effect = lower value 1.01 | locus YHR030C, strain SLT2, stronger effect = lower value 0.992 and 1.02 | locus YHR079C, strain IRE1 (second series), stronger effect = lower value 1.02 | locus YHR079C, strain IRE1, stronger effect = lower value 1.02 | locus YHR094C, strain hxt1, stronger effect = lower value 1.02 | locus YHR129C, strain ARP1, stronger effect = lower value 1.01 | locus YHR142W, strain chs7, stronger effect = lower value 0.999 | locus YHR200W, strain rpn10, stronger effect = lower value 1.01 | locus YIL066C, strain RNR3, stronger effect = lower value 0.979 | locus YIL073C, strain SPO22, stronger effect = lower value 1.03 | locus YIL125W, strain kgd1, stronger effect = lower value 1.01 | locus YIR030C, strain dcg1, stronger effect = lower value 1.02 | locus YJL092W, strain hpr5, stronger effect = lower value 1 | locus YJL095W, strain BCK1 (second series), stronger effect = lower value 1.01 | locus YJL095W, strain BCK1, stronger effect = lower value 1.06 and 1.03 | locus YJL115W, strain asf1, stronger effect = lower value 1 | locus YJL129C, strain trk1, stronger effect = lower value 1.03 | locus YJL134W, strain LCB3, stronger effect = lower value 0.999 | locus YJL154C, strain vps35, stronger effect = lower value 1 | locus YJL164C, strain tpk1, stronger effect = lower value 1 | locus YJL166W, strain qcr8, stronger effect = lower value 1.01 | locus YJL168C, strain set2, stronger effect = lower value 1.01 | locus YJL187C, strain SWE1 (second series), stronger effect = lower value 1.05 | locus YJR043C, strain POL32, stronger effect = lower value 0.963 | locus YJR066W, strain TOR1, stronger effect = lower value 0.956 | locus YJR075W, strain HOC1, stronger effect = lower value 1.03 | locus YKL009W, strain mrt4, stronger effect = lower value 1.03 | locus YKL068W, stronger effect = lower value 1.01 | locus YKL085W, strain MDH1 (second series), stronger effect = lower value 1 | locus YKL085W, strain MDH1, stronger effect = lower value 1 | locus YKL160W, strain elf1, stronger effect = lower value 1.01 | locus YKL190W, strain CNB1, stronger effect = lower value 1.01 | locus YKR001C, strain vps1, stronger effect = lower value 1.05 | locus YKR026C, strain gcn3, stronger effect = lower value 1 | locus YKR091W, strain srl3, stronger effect = lower value 1 | locus YLL001W, strain dnm1, stronger effect = lower value 1.01 | locus YLL026W, stronger effect = lower value 1.01 | locus YLL041C, strain sdh2, stronger effect = lower value 0.998 | locus YLR027C, strain aat2, stronger effect = lower value 1.01 | locus YLR039C, strain RIC1, stronger effect = lower value 1.02 | locus YLR058C, strain SHM2, stronger effect = lower value 1.02 | locus YLR102C, strain apc9, stronger effect = lower value 1.02 | locus YLR113W, strain HOG1, stronger effect = lower value 0.981 | locus YLR221C, strain rsa3, stronger effect = lower value 1 | locus YLR258W, strain gsy2, stronger effect = lower value 1.01 | locus YLR262C, strain YPT6 (second series), stronger effect = lower value 0.982 | locus YLR262C, strain YPT6, stronger effect = lower value 1 | locus YLR268W, strain sec22, stronger effect = lower value 1.02 | locus YLR320W, strain mms22, stronger effect = lower value 1.01 | locus YLR330W, strain CHS5, stronger effect = lower value 1 | locus YLR342W, strain FKS1 (second series), stronger effect = lower value 0.988 | locus YLR342W, strain FKS1, stronger effect = lower value 1.01 | locus YLR357W, strain rsc2, stronger effect = lower value 0.994 | locus YLR370C, strain arc18, stronger effect = lower value 0.996 | locus YLR371W, strain rom2, stronger effect = lower value 1.02 | locus YLR384C, strain iki3, stronger effect = lower value 1.01 | locus YLR418C, strain cdc73, stronger effect = lower value 1.03 | locus YML016C, strain PPZ1, stronger effect = lower value 0.997 | locus YML032C, strain rad52, stronger effect = lower value 1.01 | locus YML120C, strain ndi1, stronger effect = lower value 1.01 | locus YML124C, strain tub3, stronger effect = lower value 1.01 | locus YMR058W, strain fet3, stronger effect = lower value 1 | locus YMR078C, strain ctf18, stronger effect = lower value 1.02 | locus YMR125W, strain sto1, stronger effect = lower value 1.02 | locus YMR129W, stronger effect = lower value 1.02 | locus YMR205C, strain PFK2, stronger effect = lower value 1 | locus YMR223W, strain ubp8, stronger effect = lower value 1.01 | locus YMR231W, strain pep5, stronger effect = lower value 1.01 | locus YMR263W, strain SAP30, stronger effect = lower value 1.04 | locus YMR307W, strain GAS1, stronger effect = lower value 1.04 | locus YNL067W, strain RPL9B, stronger effect = lower value 1.05 | locus YNL071W, strain lat1, stronger effect = lower value 1 | locus YNL153C, strain GIM3, stronger effect = lower value 1.04 | locus YNL183C, strain NPR1, stronger effect = lower value 0.962 | locus YNL209W, strain ssb2, stronger effect = lower value 0.997 | locus YNL233W, strain BNI4, stronger effect = lower value 1.04 | locus YNL248C, strain rpa49, stronger effect = lower value 1.02 | locus YNL250W, strain rad50, stronger effect = lower value 1.02 | locus YNL271C, strain bni1, stronger effect = lower value 1.01 | locus YNL298W, strain CLA4, stronger effect = lower value 1.02 | locus YNL307C, strain MCK1, stronger effect = lower value 1.02 | locus YNL322C, strain KRE1 (second series), stronger effect = lower value 1.03 | locus YNR049C, strain mso1, stronger effect = lower value 0.995 | locus YNR052C, strain pop2, stronger effect = lower value 1.02 | locus YOL012C, strain htz1 2.06 | locus YOL147C, strain pex11, stronger effect = lower value 1.02 | locus YOR001W, strain rrp6, stronger effect = lower value 0.995 | locus YOR061W, strain CKA2, stronger effect = lower value 0.999 | locus YOR069W, strain VPS5, stronger effect = lower value 1.01 | locus YOR070C, strain gyp1, stronger effect = lower value 1.01 | locus YOR080W, strain dia2, stronger effect = lower value 0.997 | locus YOR083W, strain WHI5, stronger effect = lower value 1.01 | locus YOR106W, strain vam3, stronger effect = lower value 1 | locus YOR136W, strain idh2, stronger effect = lower value 1.03 | locus YOR144C, strain elg1, stronger effect = lower value 1.01 | locus YOR184W, strain ser1, stronger effect = lower value 1.01 | locus YOR231W, strain MKK1, stronger effect = lower value 1.02 | locus YOR265W, strain rbl2, stronger effect = lower value 0.99 | locus YOR270C, strain vph1, stronger effect = lower value 0.948 | locus YOR290C, strain snf2, stronger effect = lower value 1.01 | locus YOR316C, strain cot1, stronger effect = lower value 1.01 | locus YPL051W, strain arl3, stronger effect = lower value 1.01 | locus YPL078C, strain atp4, stronger effect = lower value 1.01 | locus YPL106C, strain sse1, stronger effect = lower value 1.01 | locus YPL240C, strain hsp82, stronger effect = lower value 1.02 | locus YPL256C, strain CLN2, stronger effect = lower value 1.01 | locus YPR119W, strain clb2, stronger effect = lower value 1.01 | locus YPR141C, strain kar3, stronger effect = lower value 1.01 | locus YPR163C, strain tif3, stronger effect = lower value 1.01 | locus YPR167C, strain met16, stronger effect = lower value 1.01 | strain wtn01, stronger effect = lower value 1.02
